Screening data as filed in PubChem BioAssay.
The list is not random: actives were taken first. Their share in the collection is about 0.87%.
APE1 inh-1 – qHTS Assay for Inhibitors of the Human Apurinic/apyrimidinic Endonuclease 1 (APE1); hit rate 0.35% among 350,000; AID 2517, 2012; Potency, µM (series often up to 65.8 µM), usual class: inhibitors; recombinant APE1, TAMRA/BHQ-2 abasic DNA cleavage fluorescence; note: nearly all actives have a fitted effect of over 55% in size
Target sequence (P27695 whole entry, looked up): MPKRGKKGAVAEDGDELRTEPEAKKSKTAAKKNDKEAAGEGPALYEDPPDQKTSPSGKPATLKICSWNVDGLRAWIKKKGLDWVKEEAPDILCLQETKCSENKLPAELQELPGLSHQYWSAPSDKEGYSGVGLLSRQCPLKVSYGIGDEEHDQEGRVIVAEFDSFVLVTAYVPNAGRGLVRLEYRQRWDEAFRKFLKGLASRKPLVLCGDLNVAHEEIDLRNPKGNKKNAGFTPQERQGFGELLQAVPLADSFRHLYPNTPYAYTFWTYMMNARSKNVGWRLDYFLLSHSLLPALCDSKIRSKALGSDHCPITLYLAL
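APE1 at 0.75 nM preincubated 15 min at room temperature with compound. Reaction then started with 50 nM double-stranded THF-abasic substrate labelled with TAMRA/BHQ-2, and 525/598 nm fluorescence read kinetically. Activity taken as third-minus-first read difference, normalized to DMSO and NSC13755 controls.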
RECQ1 helicase – qHTS Assay for Inhibitors of RecQ-Like Dna Helicase 1 (RECQ1) | hit rate 0.54% among 240,000 | Potency, µM (series often up to 57.3 µM), actives largely listed as inhibitors | RECQ1 DNA unwinding, red fluorescence kinetic read | ATP-dependent DNA helicase Q1 (Homo sapiens), P46063; note: nearly all actives have a fitted effect of over 30% in size
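RECQ1T1 50 nM; forked duplex (20 bp + 30-nt ss tails) 200 nM, ATP 2 mM final; pH 8.0, 2 mM MgCl2, 2.5 ug/ml poly(dI-dC); 15 min compound preincubation; discontinuous kinetic read over 2 h at RT.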
BLM inh-1 – qHTS Assay for Inhibitors of Bloom's syndrome helicase (BLM). Potency, µM (series often up to 56.1 µM), usual class: inhibitors. recombinant BLM DNA unwinding, fluorescence dequenching. hit rate 0.2% among 350,000. RecQ-like DNA helicase BLM (Homo sapiens), P54132; note: nearly all actives have a fitted effect of over 35% in size
RGS4 inh – Inhibitors of Regulator of G Protein Signaling (RGS) 4: qHTS; AID 504845, 2011; Regulator of G-protein signaling 4 (Homo sapiens), P49798; hit rate 0.039% among 390,000; Transcreener GDP fluorescence polarization, RGS4-accelerated GTP hydrolysis; Potency, µM (doses to about 114 µM), usual class: inhibitors; note: nearly all actives have a fitted effect of over 75% in size
Target sequence (P49798 whole entry, looked up): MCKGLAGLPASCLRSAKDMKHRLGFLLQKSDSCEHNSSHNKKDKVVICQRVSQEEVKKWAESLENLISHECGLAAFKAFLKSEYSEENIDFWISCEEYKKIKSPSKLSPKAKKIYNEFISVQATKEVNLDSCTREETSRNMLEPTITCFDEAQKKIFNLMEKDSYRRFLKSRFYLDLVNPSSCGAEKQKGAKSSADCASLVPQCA
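MLSMR compounds (23 nl, pin-transferred) preincubated 10 min at room temperature with a 500nM (2x) first reagent, then RGS4 at 900nM (2x) plus Transcreener GDP mix added; fluorescence polarization (620/688 nm) read before and after 90 min at 30 °C.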
GCN5L2 inh-1 – qHTS Assay for Inhibitors of GCN5L2; GCN5L2 HAT assay, ThioGlo1 CoA-SH fluorescence; Histone acetyltransferase KAT2A (Homo sapiens), Q92830; hit rate 0.21% among 390,000; Potency, µM (highest dose often 58.9 µM), actives largely listed as inhibitors
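GCN5L2 (20 nM) in 50mM HEPES pH 7.5, 0.1mM EDTA, 0.01% Tween-20 preincubated 15 min with compounds at room temperature. Reaction started with H3(1-25) 75uM, acetyl-CoA 70uM, ThioGlo1 50uM; CoA-thiol fluorescence (Ex340/Em540) read at 0 and 20 min.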
TDP1 inh – qHTS Assay for Inhibitors of Tyrosyl-DNA Phosphodiesterase (TDP1); recombinant TDP1, AlphaScreen DNA substrate cleavage; Tyrosyl-DNA phosphodiesterase 1 (Homo sapiens), Q9NUW8; hit rate 0.28% among 350,000; Potency, µM (doses to about 130 µM), most hits filed as inhibitors; note: nearly all actives have a fitted effect of over 40% in size
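Compounds were preincubated with Tdp1 (1 nM final) for 15 min at room temperature before substrate (15 nM final) started a 5 min reaction; beads (10 ug/ml final) were then added for 10 min before AlphaScreen detection.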
APE1 dye cs – Counterscreen for APE1 Inhibitors: Fluorescent Dye Displacement Assay; shares compounds with APE1 inh-1; DNA fluorescent dye displacement counterscreen, fluorescence; Potency, µM (titrated, usually from 28.5 µM), actives largely listed as inhibitors; hit rate 7% among 480; AID 2564, 2010;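 note: loss of thiazole orange fluorescence as the dye is displaced from duplex DNA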
Endo IV inh – Counterscreen for APE1 Inhibitors: qHTS Assay for Inhibitors of Endonuclease IV | shares compounds with APE1 inh-1 | E. coli Endo IV, fluorogenic AP-site DNA cleavage | hit rate 4% among 560 | Potency, µM (top dose mostly 27.1 µM), most hits filed as inhibitors
APE1 inh-2 – Confirmation qHTS Assay for Inhibitors of the Human Apurinic/apyrimidinic Endonuclease 1 (APE1) | AID 2572, 2010 | shares compounds with APE1 inh-1 | hit rate 44% among 750 | purified APE1, fluorogenic abasic-site DNA cleavage | Potency, µM (highest dose often 57.1 µM), actives largely listed as inhibitors; note: nearly all actives have a fitted effect of over 30% in size
APE1 FP inh – qHTS FP-Based Assay for Inhibitors of the Human Apurinic/apyrimidinic Endonuclease 1 (APE1); APE1 binding to TAMRA-labelled double-stranded DNA, fluorescence polarization displacement; shares compounds with APE1 inh-1; Potency, µM (highest dose often 28.5 µM), most hits filed as inhibitors; hit rate 7% among 480
BLM inh-2 – qHTS Confirmation Assay for Inhibitors of Bloom's syndrome helicase (BLM) | BLM DNA unwinding, fluorescence quenching, biochemical | AID 2585, 2010 | Potency, µM, actives largely listed as inhibitors | shares compounds with BLM inh-1 | hit rate 40% among 220;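 note: strand separation dequenches TAMRA so unwinding raises red fluorescence; series mostly up to about 69 µM; nearly all actives have a fitted effect of over 45% in size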
GCN5L2 inh-2 – qHTS Assay for Inhibitors of GCN5L2: Hit confirmation | shares compounds with GCN5L2 inh-1 | GCN5L2 HAT, ThioGlo1 CoA fluorescence, 20 min | Potency, µM, most hits filed as inhibitors | hit rate 70% among 140
Of the large screens only hits and unclear results are named; the others gave an inactive call (follow-up assays come after a bar, where shown); ! = repeats disagree. Calls come from the whole dose curve; as a rule, active = well fitted curve in the direction sought with a large enough effect; inconclusive = small, poorly fitted or top-dose-only effect, or another doubt; inactive = no such curve, though single readings can be large; an effect the other way counts as inactive or inconclusive.

COC(=O)c1c(NC(=O)COC(=O)c2ccc(NC(=O)CC#N)cc2)sc2c1CCCCC2	BLM inh-1 31.6µM | BLM inh-2 inconclusive
CCCc1cc(=O)[nH]c(SCC(=O)Nc2ccc3c(c2)CCC3)n1	GCN5L2 inh-1 inconclusive
O=C(CCc1c[nH]c2ccccc12)NC(Cc1c[nH]c2ccccc12)C(=O)O (stereo not drawn)	APE1 inh-1 21.2µM, BLM inh-1 31.6µM (no result: RECQ1 helicase, TDP1 inh) | BLM inh-2 inactive
COc1ccc(CNc2nc(-c3ccc(C(=O)N(C)C)cc3)nc3ccccc23)c(OC)c1	none (no result: RGS4 inh)
COc1ccc(Cc2nc3ccccc3n2CC(=O)N/N=C/c2ccc(C)cc2O)cc1OC	BLM inh-1 10µM, RGS4 inh inconclusive | BLM inh-2 inconclusive
CC(C)=CCOc1ccc(/C=C/C(=O)c2ccc(OCC=C(C)C)cc2OCC(=O)O)cc1	BLM inh-1 15.8µM, GCN5L2 inh-1 10µM (no result: RGS4 inh) | BLM inh-2 inconclusive
COc1cc(NC(=O)c2cc(-c3cccs3)on2)c(OC)cc1Cl	none (no result: APE1 inh-1, RECQ1 helicase)
COc1cc(/C=N/NC(=O)c2cccc([N+](=O)[O-])c2)ccc1OCc1ccccc1	none
O=C1c2ccccc2C(=O)N1c1cnc2ccccc2c1	none (no result: APE1 inh-1, RECQ1 helicase, BLM inh-1, RGS4 inh, GCN5L2 inh-1)
COc1cccc(/C=C(/C#N)c2ccc(F)cc2)c1OCc1cccc(C(=O)O)c1	none
O=C(CCl)Nc1ccccc1Sc1ccccc1	BLM inh-1 8.91µM | BLM inh-2 12.9µM
O=C(CSc1nc(O)cc(=O)[nH]1)Nc1ccc2c(c1)CCC2	BLM inh-1 22.4µM (no result: TDP1 inh) | BLM inh-2 inactive
O=C(CSc1nnc2scc(-c3ccccc3)n12)Nc1nsc(-c2ccccc2)n1	BLM inh-1 20µM | BLM inh-2 36.3µM
Cc1cccc(C)c1NC(=O)CSc1nnc(-c2ccco2)c(-c2ccco2)n1	APE1 inh-1 15.8µM, RECQ1 helicase 14.1µM, RGS4 inh inconclusive, GCN5L2 inh-1 12.6µM (no result: TDP1 inh) | APE1 dye cs inconclusive | Endo IV inh inactive | APE1 inh-2 3.55µM | APE1 FP inh inactive | GCN5L2 inh-2 inconclusive
COC(=O)c1ccc(C2c3c(oc4ccc(C)cc4c3=O)C(=O)N2Cc2ccc3c(c2)OCO3)cc1 (stereo not drawn)	none (no result: APE1 inh-1, RECQ1 helicase)
CCOc1cccc(CNc2ccc(O)cc2)c1OCc1ccc(Cl)cc1	BLM inh-1 28.2µM, RGS4 inh inconclusive | BLM inh-2 inactive
S=C(Nc1ccc2nsnc2c1)NC1CCCCC1	BLM inh-1 12.6µM | BLM inh-2 inactive
CC(=O)Oc1cc(OC(C)=O)c2c(c1)OC(c1ccc(OC(C)=O)c(OC(C)=O)c1)C(OC(C)=O)C2 (stereo not drawn)	none (no result: RGS4 inh)
O=C(Nc1cccc(-c2nc3cccnc3s2)c1)C1c2ccccc2Oc2ccccc21	APE1 inh-1 inconclusive, BLM inh-1 10µM, TDP1 inh inconclusive | BLM inh-2 12.9µM
CC(C)N(C(=O)Nc1ccc2nsnc2c1)C(C)C	BLM inh-1 5.62µM, RGS4 inh inconclusive | BLM inh-2 inconclusive
COc1ccc2c(c1)c(=O)oc1cc(OCC(=O)NC3CC3)ccc12	APE1 inh-1 inconclusive (no result: TDP1 inh)
CCSc1ccc(-c2ccco2)nn1	BLM inh-1 10µM | BLM inh-2 inconclusive
CC(=O)O[C@H]1CC2(C)[C@@H](C[C@@H](O)[C@H]3[C@@]4(C)CC[C@@H](O)[C@@H](C)[C@@H]4CC[C@@]32C)C1=C(CCC=C(C)C)C(=O)O (stereo partly drawn)	none (no result: BLM inh-1) | Endo IV inh inactive | APE1 inh-2 inactive
CCOc1ccc2nc3cc(NCc4ccc(OC)cc4)ccc3c(N)c2c1	BLM inh-1 14.1µM (no result: RECQ1 helicase, TDP1 inh) | BLM inh-2 7.25µM
N#Cc1nc(Nc2cc(F)cc(F)c2)c2ncn(C3CCCC3)c2n1	none (no result: APE1 inh-1, RECQ1 helicase, BLM inh-1, RGS4 inh, GCN5L2 inh-1)
CN(C)CC/C=C1/c2ccccc2CSc2ccccc21	none (no result: RECQ1 helicase, BLM inh-1, RGS4 inh, GCN5L2 inh-1, TDP1 inh)
COc1cc(-c2nc3ccc(N4CCN(C)CC4)cc3[nH]2)cc(OC)c1OC	BLM inh-1 20µM, GCN5L2 inh-1 inconclusive | BLM inh-2 inconclusive
S=C(NCCN1CCOCC1)N/N=C/c1cccs1	none (no result: RECQ1 helicase, TDP1 inh)
COc1ccc2c(c1)C(=NNC(=O)c1ccccn1)c1cc(OC)ccc1-2	BLM inh-1 10µM | BLM inh-2 28.9µM
CCOc1ccc(NC(=O)CSc2nnc3c(n2)[nH]c2ccc(S(=O)(=O)N4CCCCC4)cc23)cc1	none (no result: APE1 inh-1, RECQ1 helicase, BLM inh-1, GCN5L2 inh-1, TDP1 inh)
CCCCCCCC1=Cc2ccccc2C(CC(=O)c2ccccc2)N1C(=O)OC (stereo not drawn)	none (no result: RGS4 inh, GCN5L2 inh-1)
O=C1c2ccccc2C(=O)N1c1cncc2ccccc12	none (no result: APE1 inh-1, RECQ1 helicase, BLM inh-1, RGS4 inh, GCN5L2 inh-1)
Oc1ccc(NCc2ccccc2OCc2ccccc2F)cc1	APE1 inh-1 inconclusive, BLM inh-1 28.2µM!, RGS4 inh inconclusive | BLM inh-2 inconclusive
CN(C)c1ccc(NC(=O)CSc2nnc(-c3ccco3)c(-c3ccco3)n2)cc1	none (no result: RECQ1 helicase, TDP1 inh)
